Sampled rows, rich in hits. Any-hit rate of the full collection: about 5.7%.
KB-V1 MDR tox: kills drug-selected multidrug resistant KB-V1 cells; Potency, µM (titrated, usually from 46.1 µM), most hits filed as cytotoxic; hit rate 3.4% among 400,000; KB-V1 MDR cells viability, CellTiter-Glo, 72 h; further: potency means the concentration at half of the fitted maximal effect; nearly all actives have a fitted effect of over 60% in size
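Cytotoxicity via CellTiter-Glo luminescence after 72 h compound exposure at 37 degrees C. Cells: drug-selected KB-V1 line, DMEM phenol-red free plus 10% FBS. Compounds tested at multiple concentrations; normalized data fitted to concentration-effect curves.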
Giardia kill: kills Giardia lamblia; activity change, % at 7.66 µM, hits read low; Giardia lamblia trophozoite viability; AID 540267; hit rate 0.15% among 340,000; in the data active means activity change below about -80%; inconclusive means between about -30% and that limit;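 further: parasites exposed to compound for two days anaerobically before the ATP read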
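Luminescence from cellular ATP indicates surviving trophozoites (100 cells/well) following 48 hrs anaerobic compound treatment at 37 deg C; signal develops 15-30 min at room temperature.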
PI4K2A inh: inhibitors of human PI4K2A. hit rate 0.13% among 420,000. purified PI4K2A, ADP-Glo luminescence, 1 h; stronger effect = lower value. activity change, negative = inhibition, % at 76.9 µM; in the data active means activity change below about -50%; inconclusive means mostly about -30% to -49%;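 further: -100% = wells without enzyme as full effect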
Target sequence (Q9BTU6 whole entry, looked up): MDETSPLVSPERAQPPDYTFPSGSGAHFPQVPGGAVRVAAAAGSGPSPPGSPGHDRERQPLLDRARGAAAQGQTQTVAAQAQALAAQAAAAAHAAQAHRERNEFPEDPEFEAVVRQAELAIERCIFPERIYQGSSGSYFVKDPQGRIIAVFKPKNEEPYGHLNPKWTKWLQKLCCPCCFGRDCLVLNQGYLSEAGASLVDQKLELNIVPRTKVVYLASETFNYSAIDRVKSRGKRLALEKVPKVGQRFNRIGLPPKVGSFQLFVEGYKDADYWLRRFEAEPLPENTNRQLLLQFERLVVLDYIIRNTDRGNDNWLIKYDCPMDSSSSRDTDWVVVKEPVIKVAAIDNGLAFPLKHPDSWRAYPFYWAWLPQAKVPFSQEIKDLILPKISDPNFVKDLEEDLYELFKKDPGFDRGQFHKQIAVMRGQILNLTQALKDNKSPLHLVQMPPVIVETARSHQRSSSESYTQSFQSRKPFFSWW
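Compounds are screened against recombinant PI4K2A using PI as substrate and ATP, the latter dispensed at 300 microM. Reactions run one hour at ambient temperature before ADP-Glo detection; full inhibition defined by wells lacking enzyme.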
Nrf2 inh: Nrf2 pathway inhibition; A549 ARE-Fluc reporter, luciferase luminescence, 18-24 h; Potency, µM (highest dose often 46 µM), without a hit: at the top dose activity change, negative = inhibition, usual class: inhibitors; hit rate 2.1% among 360,000; further: potency means the concentration at half of the fitted maximal effect; nearly all actives have a fitted effect of over 60% in size
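Nrf2 function is reported as luminescence of an ARE-controlled luciferase in A549 cells. Compounds were tested at several concentrations, and a CellTiter-Fluor read on the same wells flagged cytotoxicity.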
KB-3-1 tox: kills parental KB-3-1 adenocarcinoma cells. KB-3-1 viability, CellTiter-Glo ATP luminescence, 72 h. Potency, µM (highest dose often 46.1 µM), most hits filed as cytotoxic. hit rate 1.4% among 400,000. AID 1347075; further: potency means the concentration at half of the fitted maximal effect; nearly all actives have a fitted effect of over 60% in size
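KB-3-1 parental drug-naive adenocarcinoma cells in DMEM/10% FBS, incubated 72 h at 37 C with pin-transferred compounds across a concentration series. Viability by CellTiter-Glo luminescence; concentration-response curves fitted after normalization.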
A549 tox: counter-screen for Nrf2 inhibitors: cytotoxicity in A549 cells; AID 504648; Potency, µM (top dose mostly 46 µM), for inactives: at the top dose activity change, negative = cytotoxicity, hits mostly inhibitors; A549 ARE-Fluc cells, CellTiter-Fluor viability, 18-24 h; hit rate 0.16% among 390,000; further: potency means the concentration at half of the fitted maximal effect
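A549 ARE-Fluc cells in 5% FBS OPTI-MEM, 5000 cells/well, rested 2 h then exposed to compounds in concentration-response for 18-24 h at 37 °C. Viability by CellTiter-Fluor fluorescence (Ex 405/Em 525) after 30 min; luciferase luminescence (BugLite, 15 min, RT) read afterwards.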
* = called active by the depositor. Unless noted, the call rests on the fitted dose curve; in most records, active means well fitted curve in the direction sought with a large enough effect; inconclusive means small, poorly fitted or top-dose-only effect, or another doubt; inactive means no such curve, though single readings can be large; an effect the other way counts as inactive or inconclusive. Unless noted, on the % scale 0 is the no-effect control and ±100 the full control effect.

Screening CCOC(=O)Cn1c(-c2cccnc2Cl)nc2cc(C)c(C)cc21 returned KB-V1 MDR tox inactive, Giardia kill 18, PI4K2A inh -9, KB-3-1 tox inactive and A549 tox 6%.
For CCCCOc1ccc(C(O)(CC)CCN2CCOCC2)cc1 (centres undefined) the results were KB-V1 MDR tox inconclusive, Giardia kill 9, PI4K2A inh 3, Nrf2 inh -13%, KB-3-1 tox inactive and A549 tox inconclusive.
Screening Oc1ccc(-c2ccccc2F)c2cccnc12 returned PI4K2A inh -7, Nrf2 inh inconclusive and A549 tox -4%.
c1ccc2c(N3CCCCC3)nc(N3CCCC3)nc2c1 was read as KB-V1 MDR tox 16µM*, Giardia kill 28, PI4K2A inh 0, Nrf2 inh -24%, KB-3-1 tox inactive and A549 tox -15%.
For CC(C(=O)Nc1ccccc1-c1ccccc1)N1CCN(C(=O)c2ccccc2)CC1 (centres undefined) the results were KB-V1 MDR tox inactive, Giardia kill -7, PI4K2A inh 1, Nrf2 inh inconclusive, KB-3-1 tox inactive and A549 tox 2%.
CC(C)CCSc1nc(N2CCOCC2)c2c(c1C#N)CC(C)(C)OC2 was read as KB-V1 MDR tox 8.2µM*, Giardia kill -2, PI4K2A inh -4, Nrf2 inh inconclusive, KB-3-1 tox inactive and A549 tox inconclusive.
`Cc1cc(C(=O)N/N=C/c2cc([N+](=O)[O-])ccc2O)c2ccccc2n1` gave KB-V1 MDR tox inconclusive, Giardia kill 8, PI4K2A inh 6, Nrf2 inh -20%, KB-3-1 tox inactive and A549 tox 0%.
`COc1ccc(/C=C2/C(=O)OCc3cc(OC)c(OC)cc32)cc1` gave KB-V1 MDR tox 3.7µM*, Giardia kill 9, PI4K2A inh -1, Nrf2 inh -23%, KB-3-1 tox inconclusive and A549 tox -5%.
Screening O=C(CN1CCN(S(=O)(=O)c2ccc(Cl)cc2)CC1)NC(=O)NC1CCCCC1 returned KB-V1 MDR tox 2.3µM*, Giardia kill -5, PI4K2A inh -4, Nrf2 inh inconclusive, KB-3-1 tox inconclusive and A549 tox -18%.
`COc1ccc(NC(=O)CN2CCN(S(=O)(=O)c3ccc(Cl)cc3)CC2)cc1` gave KB-V1 MDR tox 16µM*, Giardia kill 12, PI4K2A inh -3, Nrf2 inh -22%, KB-3-1 tox inactive and A549 tox -5%.
O=C(NCc1ccco1)c1cccnc1Cl was read as KB-V1 MDR tox inactive, Giardia kill 10, PI4K2A inh 6, Nrf2 inh inconclusive, KB-3-1 tox inactive and A549 tox 0%.
COc1cc(SC)ccc1C(=O)Nc1ccc(C)cc1C was read as KB-V1 MDR tox 9.2µM*, Giardia kill -16, PI4K2A inh -12, Nrf2 inh inconclusive, KB-3-1 tox inactive and A549 tox 12%.
C#CC[N+](CC)(CC)CC#Cc1ccccc1 was read as KB-V1 MDR tox inactive, Giardia kill -6, PI4K2A inh -2, Nrf2 inh inconclusive, KB-3-1 tox inactive and A549 tox -2%.
COc1ccc(C(=O)/C(=C\c2ccco2)N2C=CC=CC2=C(C#N)C#N)cc1 was read as KB-V1 MDR tox 7.3µM*, Giardia kill 2, PI4K2A inh 17, Nrf2 inh inconclusive, KB-3-1 tox inconclusive and A549 tox 18µM*.
For COc1cccc(NC(=O)c2cc(-c3cccnc3)nc3c(Cl)cccc23)c1 the results were KB-V1 MDR tox 2.9µM*, Giardia kill -7, PI4K2A inh -3, Nrf2 inh -23%, KB-3-1 tox inactive and A549 tox inconclusive.
For Cc1cc(C(N)=O)c2ccccc2n1 the results were KB-V1 MDR tox inactive, Giardia kill 1, PI4K2A inh -3, Nrf2 inh 4%, KB-3-1 tox inactive and A549 tox 2%.
Cc1cccc(NC(=O)c2ccc([N+](=O)[O-])o2)c1C was read as KB-V1 MDR tox inconclusive, Giardia kill -97*, PI4K2A inh 5, Nrf2 inh -5%, KB-3-1 tox inactive and A549 tox 0%.
For COc1ccccc1NC(C)C(=O)c1c(C)[nH]c2ccccc12 (centres undefined) the results were KB-V1 MDR tox inactive and KB-3-1 tox inactive.
Cc1ccc(-n2nc(C)c3c(C(=O)NCc4ccccc4)cc(C4CC4)nc32)cc1 was read as KB-V1 MDR tox inactive, PI4K2A inh -4, Nrf2 inh 17%, KB-3-1 tox inactive and A549 tox 11%.
`COc1ccccc1NC(=O)Cn1nnc(-c2ccccc2NS(=O)(=O)c2ccccc2)n1` gave KB-V1 MDR tox 5.8µM*, Giardia kill 14, PI4K2A inh -2, Nrf2 inh inconclusive, KB-3-1 tox inconclusive and A549 tox -19%.
Screening CCCCCCCC[n+]1c(C)n(-c2ccccc2)c2ccc(NC(C)=O)cc21 returned KB-V1 MDR tox inactive, Giardia kill -13, PI4K2A inh 2, Nrf2 inh 12µM*, KB-3-1 tox 4.6µM* and A549 tox -12%.
`Cc1ccc(C(=O)NC2CCCCN(Cc3ccc(Cl)cc3)C2=O)c(C)c1` (centres undefined) gave PI4K2A inh -2.
`CCOCCCNC(=O)Cn1ncc2c([nH]c3ccccc32)c1=O` gave KB-V1 MDR tox inactive, PI4K2A inh -4, Nrf2 inh inconclusive, KB-3-1 tox inactive and A549 tox 0%.
For Cc1cc(C)c(NC(=O)c2cc3c(=O)n4ccccc4nc3n2C)c(C)c1 the results were PI4K2A inh 1, Nrf2 inh 7% and A549 tox 1%.
`COc1ccc(C2=NCCn3nc4cc(OC)ccc4c32)cc1` gave KB-V1 MDR tox inactive, Giardia kill -6, PI4K2A inh 6, Nrf2 inh -8%, KB-3-1 tox inactive and A549 tox -6%.
CCCCOc1ccc(C(O)(CCC)CCN2CCOCC2)cc1 (centres undefined) was read as KB-V1 MDR tox 10µM*, Giardia kill 1, PI4K2A inh -1, Nrf2 inh -23%, KB-3-1 tox 23µM* and A549 tox 6%.
